Data as given in article PMC7862700, “An all-to-all approach to the identification of sequence-specific readers for epigenetic DNA modifications on cytosine”.

Assays:
Assay in all cases: DAPPL (digital affinity profiling via proximity ligation, sequencing); 10 mM Tris-HCl pH 7.5, 50 mM NaCl, 1 mM DTT, 4% glycerol, room temperature, 30 min; GST-TFs on glutathione beads, 16-mer random dsDNA library, 0.1% formaldehyde crosslink after washing; high values mean tight binding
[1] = target: T1, FEV (Homo sapiens, UniProt Q99581 1-238); conditions: protein: recombinant; tags: N-terminal GST; dsDNA, one strand shown
T1 sequence: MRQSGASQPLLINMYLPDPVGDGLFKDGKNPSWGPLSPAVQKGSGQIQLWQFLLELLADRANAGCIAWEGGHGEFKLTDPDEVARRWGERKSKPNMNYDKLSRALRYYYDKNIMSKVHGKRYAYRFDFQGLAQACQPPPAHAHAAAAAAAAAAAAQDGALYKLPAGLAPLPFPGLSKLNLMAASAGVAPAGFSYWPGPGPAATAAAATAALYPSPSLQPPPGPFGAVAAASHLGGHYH
Outline: (§1)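 Human transcription factors were made in yeast as GST fusions, captured on glutathione beads and barcoded with DNA. With a tag-only sample included, the pool was incubated with 200 nmole of a random double-stranded 16-mer DNA library in Tris/NaCl/DTT/glycerol buffer at room temperature for 30 min, then crosslinked with 0.1% formaldehyde after washing, ligated by proximity, amplified and sequenced. For binding signal, each hexamer's read frequency for a factor is divided by its frequency for the tag-only sample.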

[2] = target: ETV5 (Homo sapiens, UniProt P41161 1-510); conditions: protein: recombinant; tags: N-terminal GST; dsDNA, one strand shown
Sequence of ETV5 (P41161 whole entry): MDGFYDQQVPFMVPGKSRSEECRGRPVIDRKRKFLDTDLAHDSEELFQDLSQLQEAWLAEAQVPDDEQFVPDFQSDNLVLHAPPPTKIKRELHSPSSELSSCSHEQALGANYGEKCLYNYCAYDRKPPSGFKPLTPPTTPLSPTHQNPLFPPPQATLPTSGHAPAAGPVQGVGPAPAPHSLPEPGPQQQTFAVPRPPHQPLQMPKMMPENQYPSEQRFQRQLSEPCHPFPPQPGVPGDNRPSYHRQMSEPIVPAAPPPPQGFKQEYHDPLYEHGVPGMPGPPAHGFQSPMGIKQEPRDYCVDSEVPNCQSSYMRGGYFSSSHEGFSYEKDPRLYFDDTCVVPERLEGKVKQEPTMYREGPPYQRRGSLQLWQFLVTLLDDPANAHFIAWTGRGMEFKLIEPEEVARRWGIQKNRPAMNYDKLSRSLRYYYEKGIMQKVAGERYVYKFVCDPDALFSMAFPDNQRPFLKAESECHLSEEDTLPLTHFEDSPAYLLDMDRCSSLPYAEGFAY
Outline: as §1

[3] = target: HSF1 (Homo sapiens, UniProt Q00613 1-529); conditions: protein: recombinant; tags: N-terminal GST; chain copies: 3; dsDNA, one strand shown
Sequence of HSF1 (Q00613 whole entry): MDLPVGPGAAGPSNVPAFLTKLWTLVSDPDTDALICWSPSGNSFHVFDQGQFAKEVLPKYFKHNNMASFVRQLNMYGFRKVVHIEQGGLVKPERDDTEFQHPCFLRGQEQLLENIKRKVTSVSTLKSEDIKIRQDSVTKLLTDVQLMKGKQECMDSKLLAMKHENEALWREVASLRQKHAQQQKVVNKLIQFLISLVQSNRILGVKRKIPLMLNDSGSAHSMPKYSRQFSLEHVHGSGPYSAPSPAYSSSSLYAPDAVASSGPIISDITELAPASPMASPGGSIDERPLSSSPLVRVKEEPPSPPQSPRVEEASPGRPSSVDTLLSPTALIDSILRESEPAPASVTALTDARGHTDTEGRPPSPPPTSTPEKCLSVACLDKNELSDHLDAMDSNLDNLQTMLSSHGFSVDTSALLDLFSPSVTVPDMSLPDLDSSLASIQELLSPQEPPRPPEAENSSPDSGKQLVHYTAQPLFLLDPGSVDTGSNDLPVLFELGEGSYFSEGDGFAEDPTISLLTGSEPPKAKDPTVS
Outline: as §1

[4] = target: T2, SPIC (Homo sapiens, UniProt Q8N5J4 1-248); conditions: protein: recombinant; tags: N-terminal GST; dsDNA, one strand shown
T2 sequence: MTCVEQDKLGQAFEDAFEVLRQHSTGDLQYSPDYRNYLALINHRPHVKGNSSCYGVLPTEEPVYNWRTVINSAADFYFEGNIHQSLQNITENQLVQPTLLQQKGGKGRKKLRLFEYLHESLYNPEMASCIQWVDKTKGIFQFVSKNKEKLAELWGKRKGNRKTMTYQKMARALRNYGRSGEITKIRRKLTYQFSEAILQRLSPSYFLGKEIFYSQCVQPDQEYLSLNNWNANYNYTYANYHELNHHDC
Outline: as §1

[5] = target: ELF4 (Homo sapiens, UniProt Q99607 1-663); conditions: protein: recombinant; tags: N-terminal GST; dsDNA, one strand shown
Sequence of ELF4 (Q99607 whole entry): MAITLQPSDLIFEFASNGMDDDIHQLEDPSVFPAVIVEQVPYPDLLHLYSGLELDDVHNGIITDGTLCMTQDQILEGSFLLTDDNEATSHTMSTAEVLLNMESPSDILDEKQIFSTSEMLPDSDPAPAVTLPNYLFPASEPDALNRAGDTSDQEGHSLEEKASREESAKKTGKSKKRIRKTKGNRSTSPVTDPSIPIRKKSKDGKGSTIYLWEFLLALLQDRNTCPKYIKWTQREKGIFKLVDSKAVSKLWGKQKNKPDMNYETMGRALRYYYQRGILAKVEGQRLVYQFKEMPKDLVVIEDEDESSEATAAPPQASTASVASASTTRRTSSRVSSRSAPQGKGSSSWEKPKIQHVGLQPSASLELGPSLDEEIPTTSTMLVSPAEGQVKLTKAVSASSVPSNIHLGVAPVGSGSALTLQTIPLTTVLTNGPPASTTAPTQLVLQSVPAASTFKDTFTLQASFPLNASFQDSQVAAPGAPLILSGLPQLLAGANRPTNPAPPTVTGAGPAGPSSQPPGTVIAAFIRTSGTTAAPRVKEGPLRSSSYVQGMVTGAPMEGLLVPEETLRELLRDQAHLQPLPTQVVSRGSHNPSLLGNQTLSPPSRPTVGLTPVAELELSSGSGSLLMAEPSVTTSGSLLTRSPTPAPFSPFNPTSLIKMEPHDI
Outline: as §1

[6] = target: T3, ELK4 (Homo sapiens, UniProt P28324-2 1-405); conditions: protein: recombinant; tags: N-terminal GST; dsDNA, one strand shown
T3 sequence: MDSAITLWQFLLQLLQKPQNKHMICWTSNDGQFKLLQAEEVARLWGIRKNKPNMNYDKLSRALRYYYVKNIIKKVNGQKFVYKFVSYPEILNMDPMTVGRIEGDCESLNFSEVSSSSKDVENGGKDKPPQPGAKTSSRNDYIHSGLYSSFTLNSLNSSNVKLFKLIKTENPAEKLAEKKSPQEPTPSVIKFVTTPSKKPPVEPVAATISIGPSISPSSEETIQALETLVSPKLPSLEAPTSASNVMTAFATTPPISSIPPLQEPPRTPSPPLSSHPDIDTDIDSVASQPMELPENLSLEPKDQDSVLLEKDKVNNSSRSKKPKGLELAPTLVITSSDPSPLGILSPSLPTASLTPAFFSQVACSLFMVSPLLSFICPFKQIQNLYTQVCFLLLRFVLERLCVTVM
Outline: as §1

[7] = target: T4, ETV2 (Homo sapiens, UniProt O00321 1-342); conditions: protein: recombinant; tags: N-terminal GST; dsDNA, one strand shown
T4 sequence: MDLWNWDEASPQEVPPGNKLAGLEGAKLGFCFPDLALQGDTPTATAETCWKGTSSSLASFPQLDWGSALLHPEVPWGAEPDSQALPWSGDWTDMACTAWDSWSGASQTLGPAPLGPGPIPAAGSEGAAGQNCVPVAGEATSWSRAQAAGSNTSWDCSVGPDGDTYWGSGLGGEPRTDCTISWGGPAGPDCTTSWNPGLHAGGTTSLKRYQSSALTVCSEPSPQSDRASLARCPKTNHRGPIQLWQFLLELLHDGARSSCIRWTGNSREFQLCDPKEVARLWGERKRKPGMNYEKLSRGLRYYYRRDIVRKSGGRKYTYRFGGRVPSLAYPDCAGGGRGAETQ
Outline: as §1

[8] = target: T5, ELF3 (Homo sapiens, UniProt P78545 1-371); conditions: protein: recombinant; tags: N-terminal GST; dsDNA, one strand shown
T5 sequence: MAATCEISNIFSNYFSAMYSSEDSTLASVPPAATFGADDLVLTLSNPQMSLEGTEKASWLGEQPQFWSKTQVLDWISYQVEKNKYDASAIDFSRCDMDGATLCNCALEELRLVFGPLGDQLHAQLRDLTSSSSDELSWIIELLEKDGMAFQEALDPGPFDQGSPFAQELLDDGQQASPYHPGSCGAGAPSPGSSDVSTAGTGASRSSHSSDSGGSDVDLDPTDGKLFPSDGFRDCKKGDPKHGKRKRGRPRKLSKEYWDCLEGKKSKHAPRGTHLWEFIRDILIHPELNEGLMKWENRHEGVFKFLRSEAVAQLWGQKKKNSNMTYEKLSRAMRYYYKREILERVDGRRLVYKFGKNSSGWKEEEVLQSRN
Outline: as §1

[9] = target: CRX (Homo sapiens, UniProt O43186 1-299); conditions: protein: recombinant; tags: N-terminal GST; dsDNA, one strand shown
Sequence of CRX (O43186 whole entry): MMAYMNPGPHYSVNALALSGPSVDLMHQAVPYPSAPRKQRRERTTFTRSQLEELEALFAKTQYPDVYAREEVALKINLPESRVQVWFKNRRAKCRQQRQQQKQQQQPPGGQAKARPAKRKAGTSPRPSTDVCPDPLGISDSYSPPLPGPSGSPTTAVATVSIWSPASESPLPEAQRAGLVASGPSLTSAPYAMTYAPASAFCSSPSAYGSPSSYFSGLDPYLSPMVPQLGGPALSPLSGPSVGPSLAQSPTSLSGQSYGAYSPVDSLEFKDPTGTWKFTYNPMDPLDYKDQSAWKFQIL
Outline: as §1

[10] = target: ETV1 (Homo sapiens, UniProt P50549 1-477); conditions: protein: recombinant; tags: N-terminal GST; dsDNA, one strand shown
Sequence of ETV1 (P50549 whole entry): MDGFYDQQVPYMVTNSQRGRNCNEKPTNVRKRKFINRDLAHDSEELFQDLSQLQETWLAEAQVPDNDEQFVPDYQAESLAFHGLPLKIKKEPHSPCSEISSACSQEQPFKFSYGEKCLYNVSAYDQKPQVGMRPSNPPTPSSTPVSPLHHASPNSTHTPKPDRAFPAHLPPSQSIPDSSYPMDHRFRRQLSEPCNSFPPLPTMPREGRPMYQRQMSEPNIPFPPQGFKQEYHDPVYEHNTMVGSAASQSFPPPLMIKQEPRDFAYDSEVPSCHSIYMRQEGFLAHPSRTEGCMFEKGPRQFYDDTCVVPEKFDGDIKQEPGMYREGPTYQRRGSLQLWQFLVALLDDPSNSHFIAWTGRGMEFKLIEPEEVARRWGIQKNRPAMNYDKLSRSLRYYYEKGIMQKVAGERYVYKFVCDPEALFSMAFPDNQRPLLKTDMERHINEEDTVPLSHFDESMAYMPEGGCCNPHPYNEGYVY
Outline: as §1

[11] = target: T6, ERF (Homo sapiens, UniProt P50548 1-548); conditions: protein: recombinant; tags: N-terminal GST; dsDNA, one strand shown
T6 sequence: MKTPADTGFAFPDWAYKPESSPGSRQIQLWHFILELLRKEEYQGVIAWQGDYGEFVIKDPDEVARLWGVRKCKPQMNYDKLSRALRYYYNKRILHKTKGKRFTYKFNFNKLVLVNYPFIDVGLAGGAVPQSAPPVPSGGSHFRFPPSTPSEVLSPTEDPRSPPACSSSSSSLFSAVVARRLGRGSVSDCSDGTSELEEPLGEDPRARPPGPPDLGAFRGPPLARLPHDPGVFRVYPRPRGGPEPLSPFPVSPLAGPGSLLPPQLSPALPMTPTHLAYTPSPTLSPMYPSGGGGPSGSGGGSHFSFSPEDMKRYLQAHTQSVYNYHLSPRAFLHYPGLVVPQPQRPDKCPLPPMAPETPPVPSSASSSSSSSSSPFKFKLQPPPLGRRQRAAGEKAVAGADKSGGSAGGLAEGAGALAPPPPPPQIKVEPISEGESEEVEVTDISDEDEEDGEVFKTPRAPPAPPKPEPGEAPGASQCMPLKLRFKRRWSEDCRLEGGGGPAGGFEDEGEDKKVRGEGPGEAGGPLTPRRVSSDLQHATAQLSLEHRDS
Outline: as §1

[12] = target: T7, ETV3L (Homo sapiens, UniProt Q6ZN32 1-361); conditions: protein: recombinant; tags: N-terminal GST; dsDNA, one strand shown
T7 sequence: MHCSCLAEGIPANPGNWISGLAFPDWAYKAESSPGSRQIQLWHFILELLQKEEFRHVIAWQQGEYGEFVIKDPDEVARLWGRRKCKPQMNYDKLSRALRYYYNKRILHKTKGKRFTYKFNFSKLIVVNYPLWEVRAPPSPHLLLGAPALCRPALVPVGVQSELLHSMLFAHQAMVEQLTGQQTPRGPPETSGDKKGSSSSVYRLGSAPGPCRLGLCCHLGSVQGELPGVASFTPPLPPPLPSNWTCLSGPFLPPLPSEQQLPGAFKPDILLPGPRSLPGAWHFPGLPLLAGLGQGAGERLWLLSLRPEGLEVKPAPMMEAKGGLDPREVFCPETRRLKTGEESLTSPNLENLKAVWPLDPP
Outline: as §1

[13] = target: T8, ETS2 (Homo sapiens, UniProt P15036 1-469); conditions: protein: recombinant; tags: N-terminal GST; dsDNA, one strand shown
T8 sequence: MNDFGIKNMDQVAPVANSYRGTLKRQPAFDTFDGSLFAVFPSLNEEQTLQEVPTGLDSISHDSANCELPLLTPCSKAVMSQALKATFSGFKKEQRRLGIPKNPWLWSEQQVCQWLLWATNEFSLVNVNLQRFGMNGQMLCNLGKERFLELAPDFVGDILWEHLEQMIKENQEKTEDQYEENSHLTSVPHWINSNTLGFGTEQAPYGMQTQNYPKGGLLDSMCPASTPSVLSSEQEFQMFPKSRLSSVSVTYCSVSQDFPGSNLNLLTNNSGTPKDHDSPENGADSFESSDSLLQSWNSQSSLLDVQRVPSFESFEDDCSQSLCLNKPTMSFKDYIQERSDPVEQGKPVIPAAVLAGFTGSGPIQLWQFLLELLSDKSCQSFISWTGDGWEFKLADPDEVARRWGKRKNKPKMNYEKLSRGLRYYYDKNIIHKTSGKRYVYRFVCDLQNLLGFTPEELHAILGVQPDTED
Outline: as §1

[14] = target: T9, SPDEF (Homo sapiens, UniProt O95238 1-335); conditions: protein: recombinant; tags: N-terminal GST; dsDNA, one strand shown
T9 sequence: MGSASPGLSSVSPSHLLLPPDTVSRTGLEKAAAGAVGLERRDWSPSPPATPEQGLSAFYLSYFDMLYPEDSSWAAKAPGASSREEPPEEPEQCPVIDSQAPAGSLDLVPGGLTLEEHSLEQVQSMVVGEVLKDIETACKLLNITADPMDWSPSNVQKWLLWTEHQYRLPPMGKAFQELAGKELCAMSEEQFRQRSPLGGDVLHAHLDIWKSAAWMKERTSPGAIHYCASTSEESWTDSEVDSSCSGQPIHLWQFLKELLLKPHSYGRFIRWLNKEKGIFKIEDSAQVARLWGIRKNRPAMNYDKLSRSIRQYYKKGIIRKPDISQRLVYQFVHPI
Outline: as §1

[15] = target: T10, ETV7 (Homo sapiens, UniProt Q9Y603 1-341); conditions: protein: recombinant; tags: N-terminal GST; dsDNA, one strand shown
T10 sequence: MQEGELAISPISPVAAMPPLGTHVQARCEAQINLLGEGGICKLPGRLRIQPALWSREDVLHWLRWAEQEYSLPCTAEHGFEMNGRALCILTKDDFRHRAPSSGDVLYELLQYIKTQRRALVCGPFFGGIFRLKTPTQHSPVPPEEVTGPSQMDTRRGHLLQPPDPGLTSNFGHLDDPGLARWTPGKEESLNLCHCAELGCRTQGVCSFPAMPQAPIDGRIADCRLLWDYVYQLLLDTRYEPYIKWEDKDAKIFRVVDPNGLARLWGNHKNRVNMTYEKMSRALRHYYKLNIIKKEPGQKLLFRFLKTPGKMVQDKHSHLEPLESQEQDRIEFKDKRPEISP
Outline: as §1

[16] = target: T11, ELF5 (Homo sapiens, UniProt Q9UKW6-2 1-255); conditions: protein: recombinant; tags: N-terminal GST; dsDNA, one strand shown
T11 sequence: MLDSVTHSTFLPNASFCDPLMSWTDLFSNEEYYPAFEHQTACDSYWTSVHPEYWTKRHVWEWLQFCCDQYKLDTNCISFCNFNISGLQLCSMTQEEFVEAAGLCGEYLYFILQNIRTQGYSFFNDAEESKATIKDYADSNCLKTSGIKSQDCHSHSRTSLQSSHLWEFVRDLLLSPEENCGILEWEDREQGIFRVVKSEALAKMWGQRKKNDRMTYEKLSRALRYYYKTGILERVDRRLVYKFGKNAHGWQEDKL
Outline: as §1

[17] = target: T12, ETV3 (Homo sapiens, UniProt P41162-2 1-143); conditions: protein: recombinant; tags: N-terminal GST; dsDNA, one strand shown
T12 sequence: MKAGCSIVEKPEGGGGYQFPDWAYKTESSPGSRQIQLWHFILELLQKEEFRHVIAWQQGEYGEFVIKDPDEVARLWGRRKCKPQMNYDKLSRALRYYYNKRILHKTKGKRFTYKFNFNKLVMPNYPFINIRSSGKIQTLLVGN
Outline: as §1

[18] = target: ETV6 (Homo sapiens, UniProt P41212 1-452); conditions: protein: recombinant; tags: N-terminal GST; dsDNA, one strand shown
Sequence of ETV6 (P41212 whole entry): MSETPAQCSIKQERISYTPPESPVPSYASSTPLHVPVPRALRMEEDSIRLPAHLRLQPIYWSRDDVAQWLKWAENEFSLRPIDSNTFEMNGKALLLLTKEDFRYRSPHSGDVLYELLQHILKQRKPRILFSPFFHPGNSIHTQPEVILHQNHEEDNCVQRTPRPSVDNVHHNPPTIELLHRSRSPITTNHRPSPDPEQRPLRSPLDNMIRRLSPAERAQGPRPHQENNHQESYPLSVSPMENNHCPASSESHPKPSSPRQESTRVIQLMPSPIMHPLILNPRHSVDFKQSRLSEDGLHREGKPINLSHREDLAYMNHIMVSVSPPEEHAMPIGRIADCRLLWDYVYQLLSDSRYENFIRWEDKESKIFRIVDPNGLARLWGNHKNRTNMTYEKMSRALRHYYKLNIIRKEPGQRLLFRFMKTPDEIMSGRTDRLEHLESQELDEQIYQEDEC
Outline: as §1

Sequence	binding signal [1]	binding signal [2]	binding signal [3]	binding signal [4]	binding signal [5]	binding signal [6]	binding signal [7]	binding signal [8]	binding signal [9]	binding signal [10]	binding signal [11]	binding signal [12]	binding signal [13]	binding signal [14]	binding signal [15]	binding signal [16]	binding signal [17]	binding signal [18]
AATGGC	1.52 fold enrichment (6-mer frequency, TF over GST control)	1.42 fold enrichment (6-mer frequency, TF over GST control)	1.28 fold enrichment (6-mer frequency, TF over GST control)	1.61 fold enrichment (6-mer frequency, TF over GST control)	1.29 fold enrichment (6-mer frequency, TF over GST control)	1.52 fold enrichment (6-mer frequency, TF over GST control)	1.26 fold enrichment (6-mer frequency, TF over GST control)	1.55 fold enrichment (6-mer frequency, TF over GST control)	1.26 fold enrichment (6-mer frequency, TF over GST control)	1.44 fold enrichment (6-mer frequency, TF over GST control)	1.25 fold enrichment (6-mer frequency, TF over GST control)	1.3 fold enrichment (6-mer frequency, TF over GST control)	1.39 fold enrichment (6-mer frequency, TF over GST control)	1.29 fold enrichment (6-mer frequency, TF over GST control)	1.32 fold enrichment (6-mer frequency, TF over GST control)	1.44 fold enrichment (6-mer frequency, TF over GST control)	1.41 fold enrichment (6-mer frequency, TF over GST control)	1.51 fold enrichment (6-mer frequency, TF over GST control)
CTACAT	1.44 fold enrichment (6-mer frequency, TF over GST control)	1.45 fold enrichment (6-mer frequency, TF over GST control)	1.17 fold enrichment (6-mer frequency, TF over GST control)	1.51 fold enrichment (6-mer frequency, TF over GST control)	1.37 fold enrichment (6-mer frequency, TF over GST control)	1.33 fold enrichment (6-mer frequency, TF over GST control)	1.31 fold enrichment (6-mer frequency, TF over GST control)	1.28 fold enrichment (6-mer frequency, TF over GST control)	1.11 fold enrichment (6-mer frequency, TF over GST control)	1.41 fold enrichment (6-mer frequency, TF over GST control)	1.66 fold enrichment (6-mer frequency, TF over GST control)	1.41 fold enrichment (6-mer frequency, TF over GST control)	1.43 fold enrichment (6-mer frequency, TF over GST control)	1.5 fold enrichment (6-mer frequency, TF over GST control)	1.32 fold enrichment (6-mer frequency, TF over GST control)	1.53 fold enrichment (6-mer frequency, TF over GST control)	1.44 fold enrichment (6-mer frequency, TF over GST control)	1.43 fold enrichment (6-mer frequency, TF over GST control)
